# Screens from PubChem BioAssay.
# GRK2 inh: inhibitors of human GRK2 displacing RNA aptamer; P25098; bead flow cytometry, FAM-aptamer displacement from GRK2; inhibition of aptamer binding, % at 10 µM; AID 488847; hit rate 0.59% among 330,000;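 active means inhibition of aptamer binding above 40%, roughly 3 SD of noise, on plates passing a quality check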;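 further: median bead fluorescence of bound FAM aptamer so fluorescent compounds give negative values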
# Target sequence (P25098 whole entry, looked up): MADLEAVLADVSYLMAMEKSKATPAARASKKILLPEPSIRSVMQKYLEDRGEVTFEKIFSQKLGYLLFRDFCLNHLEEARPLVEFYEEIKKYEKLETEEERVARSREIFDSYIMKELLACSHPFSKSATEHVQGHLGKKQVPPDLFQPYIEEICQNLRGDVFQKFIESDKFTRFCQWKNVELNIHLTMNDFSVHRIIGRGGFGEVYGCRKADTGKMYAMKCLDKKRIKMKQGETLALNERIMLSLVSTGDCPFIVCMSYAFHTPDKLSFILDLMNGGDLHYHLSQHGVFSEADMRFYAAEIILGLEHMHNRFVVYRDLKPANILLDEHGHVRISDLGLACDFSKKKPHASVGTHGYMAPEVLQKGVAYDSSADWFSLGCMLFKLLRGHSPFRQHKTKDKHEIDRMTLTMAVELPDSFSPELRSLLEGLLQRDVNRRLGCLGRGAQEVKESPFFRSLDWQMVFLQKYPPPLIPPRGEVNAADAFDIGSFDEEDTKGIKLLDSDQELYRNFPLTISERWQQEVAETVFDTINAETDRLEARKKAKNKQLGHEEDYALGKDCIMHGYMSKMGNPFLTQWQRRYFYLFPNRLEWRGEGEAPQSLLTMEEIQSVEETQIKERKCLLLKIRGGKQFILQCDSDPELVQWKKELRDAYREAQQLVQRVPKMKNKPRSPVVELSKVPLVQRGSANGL
# PP1 counter: PP1-alpha (human) inhibition in PP5 counter-screen; P62136; AID 2235; inhibition, % at 6.7 µM; purified PP1alpha, OMFP fluorescence; hit rate 0.9% among 320,000;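 active means inhibition above the mean inhibition of all tested compounds plus 3 SD, computed separately for each screening campaign, cut at about 15% in these data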
# B2AR ag: activates human beta-2 adrenergic receptor causing internalization; response, % (no concentration beside the values); hit rate 0.43% among 340,000; Am2.2-beta2AR cells, FAP receptor internalization, flow cytometry; P07550;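 active means response above a set limit, near 3 SD of response in nonfluorescent compounds, cut at about 42% in these data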
# NadD block: inhibitors of Staphylococcus aureus NadD; purified NadD enzyme, colorimetric absorbance read-out; inhibition, % at 20 µM; hit rate 0.78% among 360,000; AID 602399; in the data active means inhibition above about 26%
# Granule exo inh: lytic granule exocytosis inhibition; hit rate 0.66% among 360,000; inhibition, % at 10 µM; AID 651702; TALL-104 LAMP-1 surface exposure, flow cytometry; cells stimulated with thapsigargin and PMA;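 active means inhibition above about 55%, limit read from the data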
# NadD inh conf: confirmation of Staphylococcus aureus NadD inhibitors; shares compounds with NadD block; purified S. aureus NadD, colorimetric enzyme assay; hit rate 13% among 2,000; AID 624309; inhibition, % at 20 µM; in the data active means inhibition mostly above about 42%, no sharp cut-off; inactive means mostly below about 42%
# An asterisk follows results filed as active; . = no result given. A selection: hits, their analogues and other compounds. The true share with any hit is near 2.9%.
SMILES,GRK2 inh,PP1 counter,B2AR ag,NadD block,Granule exo inh,NadD inh conf
Cc1cccc2cc3c(nc12)SC(=NCC1CCCO1)N(Cc1ccco1)C3 (centres undefined),2.0,11.7,-8.4,16.2,4.0,.
O=C(Nc1nccs1)c1cccc(N2C(=O)c3cccc4c([N+](=O)[O-])ccc(c34)C2=O)c1,0.0,1.0,20.1,37.5*,0.9,10.2
CN1CCc2c(sc(/N=C/c3c[nH]c4ccccc34)c2C(N)=O)C1,0.0,2.1,11.1,51.4*,-10.5,-13.5
FC(F)(F)c1cc(-c2ccco2)nc(NCc2cccs2)n1,0.0,1.8,-3.9,23.8,0.6,.
CC(C)C[C@@H](CN1CCC[C@H]1CN1C(=O)C(=O)NC[C@@H]1Cc1ccccc1)N1C[C@H](Cc2ccccc2)N(CC2CCCCC2)C(=O)C1=O,.,.,.,33.2*,-1.3,29.4
COC(=O)CCCC1=CC2=CC(=O)C(C)(OC(=O)c3ccco3)C(=O)C2=CO1 (centres undefined),.,15.1,.,.,.,.
COc1cccc(-n2c(SCC(=O)Nc3sc4c(c3C(N)=O)CCC4)nc3ccccc3c2=O)c1,0.0,5.7,-16.4,31.7*,0.2,-13.9
CCC(Sc1nc2cc(OC)c(OC)cc2c(=O)n1CCc1ccc(OC)c(OC)c1)C(=O)NCCOC (centres undefined),4.0,-2.6,3.9,-4.7,6.4,.
O=C(NCc1cccc(Cl)c1)C1Cc2c(-c3ccccc3)ccnc2O1 (centres undefined),.,.,.,1.6,1.5,.
C/C(=N\NC(=S)Nc1ccc(C)cc1)c1cccc(N)c1,2.0,-5.0,-0.2,26.8*,0.2,17.4
COC(=O)c1ccccc1NC(=O)CN1C(=O)c2ccccc2C1=O,0.0,1.2,-2.8,-7.7,-9.0,.
CCN=C1NN=C(c2cc(C)n(Cc3ccco3)c2C)CS1,0.0,10.8,9.4,37.1*,-2.9,6.9
Cc1ccc(C(=O)NCCCN2CCOCC2)c(C)c1,0.0,-5.6,2.8,-1.7,3.0,.
O=C1[C@H]2[C@@H](c3ccc(Cl)cc3)N3C(=O)N(c4cccc(Br)c4)C(=O)[C@@]3(Cc3ccc(Cl)cc3)[C@H]2C(=O)N1C1CCCCC1,0.0,-0.1,2.9,31.9*,-0.9,-0.8
O=C(C(=O)N1CCC(Cc2ccccc2)CC1)c1cccc(Br)c1,.,.,.,.,-1.3,.
O=C(O)C(CO)(c1ccccc1)c1ccccc1,5.0,-2.7,-2.6,3.6,0.5,.
Cc1ccc(/C=N/NC(=O)c2ccc(N(C)S(=O)(=O)c3ccccc3)cc2)cc1,0.0,2.5,13.9,0.7,-16.8,.
Cc1ccccc1N1CC(C(=O)Nc2nnc(SCC(=O)Nc3nccs3)s2)CC1=O (centres undefined),3.0,10.0,5.9,40.4*,-0.3,28.7
CN(c1ccc(OCC(=O)OCC(=O)NCc2ccco2)cc1)S(=O)(=O)c1ccc2ccccc2c1,0.0,2.8,5.4,-5.9,-0.6,.
CC(=O)N1CCOc2ccc(S(=O)(=O)NC(C)c3ccccc3)cc21 (centres undefined),0.0,-3.1,-3.2,-6.4,-1.2,.
O=C(O)c1cc(-c2ccco2)nn1-c1ccc(Cl)cc1,.,.,16.1,6.7,-2.6,.
Cc1ccc(C)c(Cn2nnc3c(=O)[nH]c(C4CCN(S(=O)(=O)c5ccc(S(=O)(=O)N(C)C)cc5)CC4)nc32)c1,4.0,6.0,4.0,46.3*,5.7,8.8
Cc1ccc(CNC(=O)c2ccc(N3CCC4(CC3)CC(c3cccc(Br)c3)=NO4)c(NC(=O)c3cccc(C)c3)c2)cc1,2.0,5.2,-4.2,36.4*,-2.1,1.3
O=C(CC1N=C2c3ccccc3N=C(SCc3ccc(Cl)cc3)N2C1=O)NCc1ccco1 (centres undefined),9.0,2.9,-3.2,49.1*,21.3,59.5*
Cc1cccc(COc2ccc(/C=N/NC(=O)c3nnn(-c4nonc4N)c3CN3CCCCC3)cc2)c1,0.0,-0.2,4.8,30.7*,1.3,10.4
SMILES,GRK2 inh,PP1 counter,B2AR ag,NadD block,Granule exo inh,NadD inh conf
C#CCN(C[C@H]1[C@H](OC(=O)NCc2ccccc2F)[C@H](OC(=O)NCc2ccccc2F)C[C@H]2C(=O)N(c3ccccc3)C(=O)[C@@H]12)S(=O)(=O)c1ccc(C)cc1,.,.,.,30.4*,1.1,39.6
O=C(CC(=O)OCc1ccccc1)OCc1ccccc1,.,.,20.7,-4.9,-2.8,.
N#Cc1c(NC(=O)CSc2nnc(-c3ccco3)n2-c2ccccc2)sc2c1CCC2,0.0,6.6,-4.0,40.8*,-0.3,19.3
CCOc1ccccc1N(CC(=O)Nc1ccccc1C(=O)N1CCCC1)S(C)(=O)=O,0.0,7.9,-1.5,0.7,-6.1,.
CC1=C(C(=O)OC(C)C)C(c2ccc(Cl)cc2)n2c(sc(=Cc3ccc(OCC(=O)O)cc3)c2=O)=N1 (centres undefined),.,.,.,30.5*,-8.3,13.6
S=C(Nc1ccc(N2CCOCC2)cc1)Nc1ccc2nc(-c3ccco3)c(-c3ccco3)nc2c1,0.0,10.2,-19.6,42.1*,-1.6,1.8
NC(=O)[C@H]1CC2(CC(c3cccc(NC(=O)COc4ccc(Cl)cc4)c3)=NO2)CN1C(=O)c1ccccc1C(=O)c1ccccc1 (some centres undefined),0.0,13.3,7.9,31.4*,12.7,39.8
O=C1[C@H]2[C@@H](c3ccc(F)cc3)N3C(=O)N(c4cccc(Br)c4)C(=O)[C@@]3(Cc3ccc(Cl)cc3)[C@H]2C(=O)N1C1CCCCC1,0.0,1.4,13.2,30.6*,33.8,13.2
COc1cc(OC)cc(C(=O)Oc2ccc(/C=N/Nc3nc4ccccc4s3)cc2OC)c1,1.0,0.9,5.1,37.4*,-1.5,10.2
O=C1CCC(C(=O)N2CCSCC2)CN1Cc1cccc(C(F)(F)F)c1 (centres undefined),0.0,-5.4,-4.2,2.3,-0.2,.
Cc1cc2nc(-c3cccc(Br)c3)c(Cc3ccsc3)n2c(C)c1Br,.,.,.,41.3*,14.3,18.7
Cc1cc(C(=O)O)ccc1-c1ccc(/C=C2\SC(=O)N(CC(=O)Nc3ccc4c(c3)OCO4)C2=O)o1,21.0,.,10.7,48.4*,27.4,9.2
COC(=O)C(C#N)c1nc2ccccc2nc1N1CCN(Cc2ccc3c(c2)OCO3)CC1 (centres undefined),0.0,-2.0,.,.,.,.
CN1CCc2cc3c(c4c2[C@H]1[C@H](O)c1ccccc1-4)OCO3,.,0.7,-5.1,5.5,0.6,.
CCOc1cc(/C=N\Nc2ccc([N+](=O)[O-])cc2)ccc1OCC(=O)Nc1ccc(C)c(C)c1,0.0,-2.5,-46.3,43.6*,0.2,3.1
Cc1cc(C)c(C(=O)COC(=O)c2ccc(NC(=O)CC#N)cc2)cc1C,0.0,8.2,4.9,27.2,-8.4,.
COc1ccc(-n2c(SCC(=O)Nc3ccccc3)nnc2-c2ccc(NS(=O)(=O)c3ccc(C)cc3)cc2)cc1,0.0,4.8,9.8,48.9*,3.5,43.9
COc1ccc(-c2csc(NC(=O)CSc3nc(C)cs3)n2)cc1,0.0,0.4,2.5,-4.4,1.2,.
COc1ccc(N2CC(C(=O)Nc3ccccc3N3CCCC3)CC2=O)c(OC)c1 (centres undefined),0.0,-1.6,-5.5,0.7,-3.8,.
O=C(/C=C/c1ccc2ccccc2n1)c1cc(Cl)ccc1O,6.0,4.4,20.4,32.6*,12.9,35.6
Cc1ccc(C(=O)N/N=C\c2ccc(-c3ccc([N+](=O)[O-])cc3)o2)cn1,1.0,-3.3,17.5,2.5,5.4,.
